Values of other authors as cited in PubChem BioAssay AID977608.
Screen size: about 4,300 compounds; about 4,300 (100%) were called active. No cut-off is given here; in the data, nearly all actives have IC50 up to about 1400 µM. The set was probably picked from earlier hits. This is one part of the list. Starred links: 1 amine or outer side, 2 acyl side, 3 side chain; linkers in the order of their positions; H or OH if unused. Positions of bridges follow the written chain, without caps; N, C: chain ends. Non-standard residues stand in square brackets, D forms with d. Residues, ends and D or L forms follow the SMILES beside them. Nle(6-ylidene) = O=C([C@H](CCCC=[*:3])N[*:1])[*:2]; Abu = CC[C@H](N)C(=O)O

Assay: literature IC50 values for PDB complexes, PDB-derived complexes (AID 977608)
Conditions: PDB protein-ligand complexes

Q: Which IC50 (protein: HLA-B*3501, PDB entry 1xh3) does the source give for `CC(C)C[C@H](NC(=O)CNC(=O)[C@@H](NC(=O)[C@@H](NC(=O)[C@H](C)NC(=O)[C@@H]1CCCN1C(=O)[C@@H](N)CC(C)C)C(C)C)C(C)C)C(=O)N[C@@H](CO)C(=O)N1CCC[C@H]1C(=O)NCC(=O)N[C@@H](CCC(=O)O)C(=O)N[C@@H](CCC(N)=O)C(=O)N[C@@H](CCC(=O)O)C(=O)N[C@@H](Cc1ccc(O)cc1)C(=O)O` here?
A: Its IC50 is 3100 nM (active).

Q: For `C[C@H](N)C(=O)N[C@@H](Cc1ccc(C(F)(F)[P+](O)(O)O)cc1)C(=O)N[C@@H](C)C(=O)O`, which IC50 (protein: TYROSINE-PROTEIN PHOSPHATASE NON-RECEPTOR TYPE 1, PTP1B, PDB entry 3zmp) is on record?
A: The IC50 was 2130 nM (active).

Q: With `CC[C@H](NC(=O)[C@H](CCCCN)NC(=O)[C@H](CCCN=C(N)N)NC(=O)[C@@H]1CCC/C=C\CCC[C@H](NC(=O)[C@H](CCCN=C(N)N)NC(=O)[C@H](CC(C)C)NC(=O)[C@H](CC(C)C)NC(=O)[C@H](CO)NC(=O)[C@@H]2CCCN2C(=O)[C@@H](NC(=O)[C@H](CC(N)=O)NC(=O)[C@H](CCCCN)NC(C)=O)[C@@H](C)CC)C(=O)N[C@@H](CCC(N)=O)C(=O)N[C@@H](C)C(=O)N[C@@H](Cc2c[nH]cn2)C(=O)N1)C(=O)N[C@@H](CCSC)C(=O)N[C@H](C(=O)O)C(C)C` (Ac-KNIPSLLR[Nle(6-ylidene)]QAH[Nle(6-ylidene)]RK[Abu]MV-OH; staple (Z) 9-13) as the molecule, how does the IC50 (protein: Myosin A tail domain interacting protein, MTIP from Plasmodium falciparum, PDB entry 4mzk) read?
A: The IC50 was 4900 nM (active).

Q: With `CC[C@H](C)[C@H](NC(=O)[C@H](Cc1c[nH]cn1)NC(=O)[C@H](C)NC(=O)[C@H](CCC(N)=O)NC(=O)[C@@H](NC(=O)[C@H](CCCN=C(N)N)NC(=O)[C@@H]1CCC/C=C\CCC[C@H](NC(=O)[C@H](CC(N)=O)NC(=O)[C@H](CCCCN)NC(C)=O)C(=O)N2CCC[C@H]2C(=O)N[C@@H](CO)C(=O)N[C@@H](CC(C)C)C(=O)N1)C(C)C)C(=O)N[C@@H](CCCN=C(N)N)C(=O)N[C@@H](CCCCN)C(=O)N[C@@H](CCCCN)C(=O)N[C@@H](CCSC)C(=O)N[C@H](C(=O)O)C(C)C` (Ac-KN[Nle(6-ylidene)]PSL[Nle(6-ylidene)]RVQAHIRKKMV-OH; staple (Z) 3-7) as the molecule, how does the IC50 (protein: Myosin A tail domain interacting protein, MTIP from Plasmodium falciparum, PDB entry 4mzj) read?
A: The IC50 was 1600 nM (active).

Q: With `Cc1ccc(-c2cnc(Nc3ccc(OCCCN4CCN(C)CC4)cc3)c(C(N)=O)n2)cc1C` as the molecule, how does the IC50 (protein: DNA GYRASE SUBUNIT B, PDB entry 4b6c) read?
A: The IC50 was 690 nM (active).

Q: Which results are given for `Nc1ncnc2c1ncn2[C@@H]1O[C@H](CO[P+](O)(O)O)[C@@H](O)[C@H]1O`?
A: IC50 (protein: Bis(5'-adenosyl)-triphosphatase ENPP4, PDB entry 4lqy): 129000 nM (active); IC50 (protein: Sus scrofa FRUCTOSE-1,6-BISPHOSPHATASE, PDB entry 1fpi): 1300 nM (active); IC50 (protein: human liver fructose-1,6-bisphosphatase (FBPase), PDB entry 1fta): 440 nM (active)

Q: For `Nc1ncnc2c1ncn2[C@@H]1O[C@H](CO[P+](O)(O)O[P+](O)(O)OC[C@H]2NC[C@H](O)[C@@H]2O)[C@@H](O)[C@H]1O`, which IC50 (protein: mouse poly(ADP-ribose) glycohydrolase (PARG) catalytic domain, PDB entry 4na4) is on record?
A: The IC50 was 120 nM (active).

Q: For `Nc1ncnc2c1ncn2[C@@H]1O[C@H](CSCC[C@H](N)C(=O)O)[C@@H](O)[C@H]1O`, which IC50 (protein: Catechol O-methyltransferase COMT, PDB entry 4pyn) is on record?
A: The IC50 was 30000 nM (active).

Q: What about the IC50 (protein: Catechol O-methyltransferase COMT, PDB entry 4pyo) of the same molecule?
A: Its IC50 is 30000 nM (active).

Q: For `Nc1ncnc2c1ncn2[C@@H]1O[C@H](CO[P+](O)(O)O[P+](O)(O)N[P+](O)(O)O)[C@@H](O)[C@H]1O`, which IC50 (protein: Microcin-J25 export ATP-binding/permease protein McjD, PDB entry 4pl0) is on record?
A: Its IC50 is 39500 nM (active).

Q: For `CC#C[C@H]1CN(S(=O)(=O)c2ccc(N)nc2)CCN1c1ccc([C@](O)(CCCC)C(F)(F)F)cc1`, which IC50 (protein: Glucokinase regulatory protein hGKRP, PDB entry 4ohk) is on record?
A: Its IC50 is 5 nM (active).

Q: Which IC50 (protein: Cyclin-dependent kinase 2, PDB entry 3rk7) does the source give for `NC(=O)c1ccc(Nc2nc(N)c(C(O)c3cccnc3)s2)cc1` (stereo not given) here?
A: Its IC50 is 200 nM (active).

Q: With `Nc1nc(Nc2ccccc2)sc1C(O)c1cccnc1` (stereo not given) as the molecule, how does the IC50 (protein: Cyclin-dependent kinase 2, PDB entry 3qtw) read?
A: The IC50 was 650 nM (active).

Q: For `Nc1nc(Nc2ccccc2)sc1C(O)c1ccccc1` (stereo not given), which IC50 (protein: Cyclin-dependent kinase 2, PDB entry 3qtr) is on record?
A: The IC50 was 930 nM (active).

Q: With `Nc1nc(Nc2ccc(C(=O)O)cc2)sc1C(O)c1cccnc1` (stereo not given) as the molecule, how does the IC50 (protein: Cyclin-dependent kinase 2, PDB entry 3rk5) read?
A: Its IC50 is 4000 nM (active).

Q: With `Nc1nc(Nc2ccccc2)sc1C(O)c1cccc(C(F)(F)F)c1` (stereo not given) as the molecule, how does the IC50 (protein: Cyclin-dependent kinase 2, PDB entry 3rpr) read?
A: Its IC50 is 100000 nM (active).

Q: For `Cc1cc2c(C3=CCC=NC3=O)c(C(=O)O)n(Cc3cnc4ccccc4c3)c2cc1F`, which IC50 (protein: RNA-directed RNA polymerase, PDB entry 4mz4) is on record?
A: Its IC50 is 13 nM (active).

Q: For `Cc1cccnc1-n1nc(-c2ccccc2)nc1C1C=NC(=O)C(Cl)=C1` (stereo not given), which IC50 (protein: Bromodomain-containing protein 4, PDB entry 4mep) is on record?
A: The IC50 was 4700 nM (active).

Q: Which IC50 (protein: Human Jnk1 alpha kinase, PDB entry 4awi) does the source give for `CC(C)c1cc2c(-c3ccc(S(=O)(=O)NC4CCS(=O)(=O)CC4)cc3)ccnc2[nH]1` here?
A: Its IC50 is 1000 nM (active).

Q: For `O=C(NCc1ccc(S(=O)(=O)c2cccc(C(F)(F)F)c2)cc1)c1cnc2c(cnn2[C@@H]2O[C@H](CO[P+](O)(O)O)[C@@H](O)[C@H]2O)c1`, which IC50 (protein: Nicotinamide phosphoribosyltransferase, PDB entry 4m6q) is on record?
A: The IC50 was 6.1 nM (active).

Q: For `O=C(NCc1ccc(S(=O)(=O)c2cc(F)cc(F)c2)cc1)c1ccc2n(cc[n+]2[C@@H]2O[C@H](CO[P+](O)(O)O)[C@@H](O)[C@H]2O)c1`, which IC50 (protein: Human Nicotinamide Phosphoribosyltransferase, PDB entry 4l4l) is on record?
A: Its IC50 is 5 nM (active).

Q: With `O=C(NCc1ccc(S(=O)(=O)c2cccc(C(F)(F)F)c2)cc1)c1cnc2[nH]ncc2c1` as the molecule, how does the IC50 (protein: Nicotinamide phosphoribosyltransferase NAMPT, PDB entry 4o13) read?
A: Its IC50 is 15 nM (active).

Q: Which IC50 (protein: Mitogen-activated protein kinase kinase kinase kinase 4 MAP4K4, PDB entry 4u45) does the source give for `c1cc(Nc2ncnn3cc(-c4cn[nH]c4)cc23)ccn1` here?
A: Its IC50 is 10 nM (active).
